# The full ranking holds about 140,000 sequences; the median of “enrichment ratio after two sorts for PhoP signalling” is about 0, and the highest 2% start at about 11. What follows is part of a selection rich in the highest values, with near analogues and random picks from the rest.
# B1: PhoQ; a variant is named by its letters at X, in order, P23837 (parent)
# chain: MKKLLRLFFPLSLRVRFLLATAAVVLVLSLAYGMVALIGYSVSFDKTTFRLLRGESNLFYTLAKWENNKLHVELPENIDKQSPTMTLIYDENGQLLWAQRDVPWLMKMIQPDWLKSNGFHEIEADVNDTSLLLSGDHSIQQQLQEVREDDDDAEMTHSVAVNVYPATSRMPKLTIVVVDTIPVELKSSYMVWSWFIYVLSANLLLVIPLLWVAAWWSLRPIEALAKEVRELEEHNRELLNPATTRELTSLVRNLNRLLKSERERYDKYRTTLTDLTHSLKTPLXXLQXXLRSLRSEKMSVSDAEPVMLEQISRISQQIGYYLHRASMRGGTLLSRELHPVAPLLDNLTSALNKVYQRKGVNISLDISPEISFVGEQNDFVEVMGNVLDNACKYCLEFVEISARQTDEHLYIVVEDDGPGIPLSKREVIFDRGQRVDTLRPGQGVGLAVAREITEQYEGKIVAGESMLGGARMEVIFGRQHSAPKDE
# Variants of: B1
# Assay: enrichment ratio after two sorts for PhoP signalling (ratio (wild type AVST 3.29)); higher = more functional
# Conditions: with PhoP (E. coli)
row,Variant,enrichment ratio
1,LAQM,≤ 0.25
2,TLQM,15.4
3,TQQM,17.5
4,FQQM,≤ 0.25
5,SGQK,≤ 0.25
6,SMQM,20.4
7,SMRM,≤ 0.25
8,SMGM,5.78
9,SGQM,14.7
10,KAQM,≤ 0.25
11,DWQM,≤ 0.25
12,RGQM,≤ 0.25
13,IDFL,≤ 0.25
14,SWLW,≤ 0.25
15,FYKC,≤ 0.25
16,FEKG,≤ 0.25
17,DDSK,≤ 0.25
18,RTPK,≤ 0.25
19,TQKM,≤ 0.25
20,MGAV,5.2
21,SRQM,≤ 0.25
22,TSQM,24
23,KSQM,≤ 0.25
24,LTQM,≤ 0.25

row,Variant,enrichment ratio
1,FSQM,≤ 0.25
2,FCQM,≤ 0.25
3,KYQM,≤ 0.25
4,SPQM,≤ 0.25
5,SCQM,30.8
6,STQM,12.8
7,YTQM,≤ 0.25
8,TTQM,12.5
9,RPSF,≤ 0.25
10,GPMM,≤ 0.25
11,AHKW,≤ 0.25
12,PCPS,≤ 0.25
13,AQDI,≤ 0.25
14,SQQM,15.9
15,SLQM,7.14
16,SAQM,8.97
17,HIPP,≤ 0.25
18,TDCL,1.96
19,KHNK,≤ 0.25
20,YPTR,≤ 0.25
21,YCAA,≤ 0.25
22,NASN,≤ 0.25
23,FFSN,≤ 0.25
24,KASG,≤ 0.25

row,Variant,enrichment ratio
1,QRSN,≤ 0.25
2,FVSN,≤ 0.25
3,QASN,11.4
4,QGSN,20.2
5,QRSG,≤ 0.25
6,QASG,17.4
7,GMMP,≤ 0.25
8,DWWS,≤ 0.25
9,RCNY,≤ 0.25
10,NNFP,≤ 0.25
11,QNYN,≤ 0.25
12,NSYV,≤ 0.25
13,AVPN,≤ 0.25
14,FCMQ,1.02
15,FTDG,≤ 0.25
16,TVDG,≤ 0.25
17,QSDG,11.8
18,QGDG,11.8
19,KSDG,≤ 0.25
20,YTDG,≤ 0.25
21,TSDG,0.59
22,FFDG,≤ 0.25
23,PVDG,≤ 0.25
24,QTDG,13.5

row,Variant,enrichment ratio
1,FCDG,≤ 0.25
2,QVDG,30.4
3,LTLA,≤ 0.25
4,HNKA,≤ 0.25
5,AFKV,≤ 0.25
6,RRQL,≤ 0.25
7,RSSV,≤ 0.25
8,VLVH,≤ 0.25
9,TVDW,≤ 0.25
10,TEFQ,8.52
11,MEFH,4.99
12,TEFC,14.4
13,QEFH,≤ 0.25
14,QEFN,3.01
15,TEFA,11.3
16,TEFH,12.1
17,MEFN,7.67
18,TEFP,≤ 0.25
19,TEFN,18.2
20,TEFI,9.19
21,TEFS,10.9
22,GKHH,≤ 0.25
23,NVPN,≤ 0.25
24,VKNT,≤ 0.25

row,Variant,enrichment ratio
1,GVCV,3.13
2,AWFR,≤ 0.25
3,RMDG,≤ 0.25
4,DDGS,≤ 0.25
5,LMRD,≤ 0.25
6,FKNL,≤ 0.25
7,FPYE,≤ 0.25
8,HPWR,≤ 0.25
9,WNMS,≤ 0.25
10,NTFG,≤ 0.25
11,NEFG,≤ 0.25
12,TEFG,19
13,MEFG,5.56
14,WVYE,≤ 0.25
15,PMID,≤ 0.25
16,AHCG,15.3
17,VHCG,≤ 0.25
18,TGCG,24.4
19,RGCG,≤ 0.25
20,FDCG,≤ 0.25
21,ADCG,1.58
22,KDCG,≤ 0.25
23,NHCG,≤ 0.25
24,ANCG,26.6

row,Variant,enrichment ratio
1,TDCG,13.4
2,PGCG,≤ 0.25
3,AKCG,2.88
4,AIDP,≤ 0.25
5,IFDW,≤ 0.25
6,PKQC,≤ 0.25
7,DRKW,≤ 0.25
8,LGNW,≤ 0.25
9,FFWM,≤ 0.25
10,FMLS,≤ 0.25
11,ADIG,≤ 0.25
12,ANIG,29.2
13,AHIG,≤ 0.25
14,REKI,≤ 0.25
15,KRHD,≤ 0.25
16,LMWD,≤ 0.25
17,GELH,11.9
18,GETK,≤ 0.25
19,GETH,≤ 0.25
20,GYLH,≤ 0.25
21,GELM,15.9
22,GELG,22.4
23,GEKA,≤ 0.25
24,GETC,3.51

row,Variant,enrichment ratio
1,GENS,≤ 0.25
2,GELF,9.93
3,GYLG,≤ 0.25
4,GETI,11.6
5,HGYA,≤ 0.25
6,STTP,≤ 0.25
7,YKHK,≤ 0.25
8,SYEL,≤ 0.25
9,TAIS,0.325
10,NLWP,≤ 0.25
11,RDCA,≤ 0.25
12,EMPC,≤ 0.25
13,PMHF,≤ 0.25
14,DDQI,≤ 0.25
15,PLHV,≤ 0.25
16,KPNT,≤ 0.25
17,RISY,≤ 0.25
18,GELA,18.1
19,GEWI,≤ 0.25
20,GELS,8.59
21,ASCY,0.505
22,LYCM,≤ 0.25
23,SGIV,7.69
24,ANIQ,11

row,Variant,enrichment ratio
1,HVDI,≤ 0.25
2,WNPW,≤ 0.25
3,TEGQ,≤ 0.25
4,TECS,26.8
5,NECQ,≤ 0.25
6,TECI,2.38
7,NECG,≤ 0.25
8,TEEG,9.76
9,TECA,0.528
10,TECQ,12.3
11,NEAI,≤ 0.25
12,TEAI,20.4
13,TECG,15.7
14,TEYY,10.3
15,KAWS,≤ 0.25
16,GAMP,≤ 0.25
17,KTEG,≤ 0.25
18,STDK,≤ 0.25
19,AAVN,≤ 0.25
20,KDFG,≤ 0.25
21,TECW,37.6
22,NECW,≤ 0.25
23,MECW,≤ 0.25
24,QECV,8.7

row,Variant,enrichment ratio
1,TECV,22.2
2,TPKM,≤ 0.25
3,LMLV,≤ 0.25
4,GRQP,≤ 0.25
5,FEMW,≤ 0.25
6,NSMI,2.19
7,FCMI,33.7
8,VCMI,17.6
9,FTMI,13.1
10,FEMD,≤ 0.25
11,KCMI,≤ 0.25
12,VYMI,≤ 0.25
13,YTMI,6.21
14,FEMI,13
15,FTPA,0.426
16,FCMS,≤ 0.25
17,PKDI,≤ 0.25
18,LYLD,≤ 0.25
19,HNKV,≤ 0.25
20,VKIK,≤ 0.25
21,ALCW,6.49
22,YKFA,≤ 0.25
23,VGHR,≤ 0.25
24,HQYF,≤ 0.25

row,Variant,enrichment ratio
1,GGVV,≤ 0.25
2,GETD,≤ 0.25
3,MEVV,2.27
4,TEVV,12.9
5,FCVV,≤ 0.25
6,SEVV,13.1
7,SQVV,8.77
8,GEVV,17.2
9,FEVV,11.9
10,MAVV,≤ 0.25
11,SLVV,1.38
12,NEVV,≤ 0.25
13,NFKG,≤ 0.25
14,QAIA,≤ 0.25
15,SRGI,≤ 0.25
16,SCGI,12.6
17,SNGI,12.1
18,KYGI,≤ 0.25
19,SNFP,≤ 0.25
20,STGI,4.79
21,FMGW,≤ 0.25
22,HQYK,≤ 0.25
23,SCAT,16.1
24,SCLT,13.3

row,Variant,enrichment ratio
1,SCLS,9.62
2,SCLN,11.7
3,SCVT,1.01
4,SWLN,≤ 0.25
5,SCDT,≤ 0.25
6,SCVA,4.93
7,SCLA,11.8
8,SCIT,1.21
9,SCNT,≤ 0.25
10,SCVN,11.1
11,PRNP,≤ 0.25
12,AWLY,≤ 0.25
13,SHFY,≤ 0.25
14,VDWL,≤ 0.25
15,MMEY,≤ 0.25
16,FQTE,≤ 0.25
17,KSTE,≤ 0.25
18,SQTE,26.5
19,EQTE,≤ 0.25
20,TQQK,≤ 0.25
21,TQTE,26.4
22,YTEA,≤ 0.25
23,PPGL,≤ 0.25
24,AGLC,12.4

row,Variant,enrichment ratio
1,TGLC,10
2,GGLC,4.03
3,NALC,≤ 0.25
4,AALC,13.9
5,VGLC,16.6
6,YALC,3.77
7,VFLC,≤ 0.25
8,VYLC,≤ 0.25
9,NNPM,≤ 0.25
10,QKWG,≤ 0.25
11,ASFD,≤ 0.25
12,KIHF,≤ 0.25
13,NGVA,≤ 0.25
14,KLRA,≤ 0.25
15,MKAC,≤ 0.25
16,STAC,4.33
17,NEAC,15.1
18,DMAC,≤ 0.25
19,MEAC,37.3
20,SLAC,2.46
21,SEAC,19.8
22,QKAC,≤ 0.25
23,YWAC,≤ 0.25
24,SFAC,≤ 0.25

row,Variant,enrichment ratio
1,QEAC,16
2,MMAC,3.29
3,NIYV,≤ 0.25
4,IRLQ,≤ 0.25
5,HPHQ,≤ 0.25
6,QISV,≤ 0.25
7,SDLF,≤ 0.25
8,TCEE,≤ 0.25
9,MKWH,≤ 0.25
10,QAWW,≤ 0.25
11,QCDG,≤ 0.25
12,YQQR,≤ 0.25
13,EQAC,≤ 0.25
14,VEAC,0.99
15,KSAC,≤ 0.25
16,FSAC,≤ 0.25
17,SQAC,13.4
18,SSAC,11.3
19,NQAC,≤ 0.25
20,KAAC,≤ 0.25
21,TEAC,25.6
